# Reference: PubChem BioAssay (EPA / NIEHS)
# Activity calls are given as the source filed them. The calls were made as follows: active = hit-call score of the fitted dose curve at least 0.9, where 1 is the maximum; inactive = score below 0.9.
# Read-out: Insulin-like growth factor-binding protein 1 (IGFBP1), IGFBP1 (gene 3484)
# Experiment: LTEA_HepaRG_IGFBP1: Life Technologies and Expression Analysis (LTEA) Assay for Insulin-like growth factor-binding protein 1 (IGFBP1) using HepaRG (AID 2283508)
# Settings: mRNA level, 48 h; actives raise or lower the signal
# In short: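 Differentiated human HepaRG cells in serum-free induction medium were exposed in duplicate for 48 h to eight concentrations, top 100 uM with half-log dilutions, in 0.5% DMSO. Transcript levels came from qRT-PCR normalised to ACTB, GAPDH and POLR2A, fitted bidirectionally against DMSO.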
Structure (SMILES),outcome,AC50
c1ccc2n[nH]nc2c1,inactive,
Cc1oc2c(NC(=O)c3c(Cl)cccc3Cl)cccc2c1C(C)(C)O,,37.8 µM (active)
Cc1cc(F)ccc1-c1cc(N2CC[C@@H](O)[C@H]2CO)ncc1N(C)C(=O)C(C)(C)c1cc(C(F)(F)F)cc(C(F)(F)F)c1,,70.5 µM (active)
CC(C)(c1cc(Br)c(O)c(Br)c1)c1cc(Br)c(O)c(Br)c1,,69.1 µM (active)
CN1C(=O)N(c2ccccc2Br)Cc2cnc(Nc3ccc4c(c3)OCC(CO)O4)nc21 (stereo unspecified),,62.3 µM (active)
CCOC(=O)O[C@H](C)OC(=O)c1ccc2c(c1)cc(C(=O)NC1CCN(C(C)C)CC1)n2Cc1cc(-c2ccc(Cl)s2)on1,inactive,
CCCCCCCCOC(=O)c1cc(O)c(O)c(O)c1,inactive,
CN(C)c1ccc(C(=C2C=CC(=[N+](C)C)C=C2)c2ccc(N(C)C)cc2)cc1,,3.64 µM (active)
COc1ccc2cc(S(=O)(=O)N[C@H](CC(=O)N[C@H](Cc3ccc(CN4[C@H](C)CCC[C@@H]4C)cc3)C(=O)N(C)C(C)C)c3ccc4c(c3)OCO4)ccc2c1,,13 µM (active)
CCN(Cc1cccc(S(=O)(=O)O)c1)c1ccc(C(=C2C=CC(=[N+](CC)Cc3cccc(S(=O)(=O)O)c3)C=C2)c2ccccc2S(=O)(=O)[O-])cc1,inactive,
Oc1ccc2ccccc2c1,inactive,
Clc1cc(Cl)c2c(c1)N=C1CCCCCN1C2,,15.5 µM (active)
CC(C)(O)c1ccc(CNC(=O)c2cccnc2Oc2ccc3nonc3c2)cc1,inactive,
O=C(O)Cn1c(=O)n(Cc2ccc(Br)cc2F)c(=O)c2ccc(Cl)cc21,inactive,
CC/C(=C(/CC)c1ccc(O)cc1)c1ccc(O)cc1,,66.6 µM (active)
COc1cc(C(=O)NC2CCN(C)CC2)ccc1Nc1ncc2c(n1)N(C1CCCC1)CC(F)(F)C(=O)N2C,,23.3 µM (active)
CCN(CC)C(=O)c1cc(S(=O)(=O)Cc2ccccc2)c(N2CCC(c3ccccc3)CC2)cc1N(CC)CCN(C)C,,32.2 µM (active)
CC[C@@H]1C[C@H](N(Cc2cc(C(F)(F)F)cc(C(F)(F)F)c2)C(C)=O)c2cc(C(F)(F)F)ccc2N1C(=O)OC(C)C,inactive,
c1ccc2ccccc2c1,inactive,

Structure (SMILES),outcome,AC50
CCCCCCCCCCCO,inactive,
Cc1ccc(C(C)C)cc1,inactive,
OC12N=C(c3ccccc3)SC1Cc1cc(Cl)ccc12 (stereo unspecified),,13 µM (active)
CN(C)C(=O)C1(N2CCCCC2)CCN(CC[C@@]2(c3ccc(Cl)c(Cl)c3)CN(C(=O)c3ccccc3)CCO2)CC1,,21.6 µM (active)
O=CCCCC=O,inactive,
NCc1cccc(C2CCN(C(=O)c3ccc(C#Cc4ccccc4F)o3)CC2)c1,inactive,
COc1cccc([C@H](O)C2CCN(CCc3ccc(F)cc3)CC2)c1OC,,33.6 µM (active)
CC(C)(C)c1csc(-c2cc3cc(OCc4ccccc4CC(=O)O)ccc3o2)n1,,32.2 µM (active)
O=c1[nH]sc2ccccc12,inactive,
O=c1c(-c2ccc(O)cc2)coc2cc(O)cc(O)c12,inactive,
CCCCCCCC[Si](OCC)(OCC)OCC,inactive,
CCCCOC(=O)CC(CC(=O)OCCCC)(OC(C)=O)C(=O)OCCCC,inactive,
CCCCCCCCN(C)CCCCCCCC,inactive,
CC[C@H](NC(=O)c1cc(F)ccc1NS(=O)(=O)c1cccc2cccnc12)c1ccccc1,inactive,
CCCCCCCCCCCC[N+](C)(C)C,,84.2 µM (active)
O=C1CCC(C2CCCCC2)CC1,inactive,
O=C1c2ccccc2C(=O)N1CCc1noc(-c2ccc(CN3CCCCCC3)s2)n1,inactive,
CC1=CC(=O)/C(=C(/C)O)C(=O)O1,inactive,
CCO[Si](CCCNC(N)=O)(OCC)OCC,inactive,

# Read-out: Interleukin 6 (IL6), IL6 (gene 3569)
# Experiment: LTEA_HepaRG_IL6: Life Technologies and Expression Analysis (LTEA) Assay for Interleukin 6 (IL6) using HepaRG (AID 2283509)
# Settings: mRNA level, 48 h; actives raise or lower the signal
# In short: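 Differentiated human HepaRG cells, plated 48 h then switched to serum-free induction medium, were exposed in duplicate for 48 h to eight half-log concentrations up to 100 uM in 0.5% DMSO. IL6 mRNA measured by qRT-PCR, normalized to ACTB/GAPDH/POLR2A.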
Structure (SMILES),outcome,AC50
c1ccc2n[nH]nc2c1,inactive,
Cc1oc2c(NC(=O)c3c(Cl)cccc3Cl)cccc2c1C(C)(C)O,,66.2 µM (active)
Cc1cc(F)ccc1-c1cc(N2CC[C@@H](O)[C@H]2CO)ncc1N(C)C(=O)C(C)(C)c1cc(C(F)(F)F)cc(C(F)(F)F)c1,,48.6 µM (active)
CC(C)(c1cc(Br)c(O)c(Br)c1)c1cc(Br)c(O)c(Br)c1,,75.5 µM (active)
CN1C(=O)N(c2ccccc2Br)Cc2cnc(Nc3ccc4c(c3)OCC(CO)O4)nc21 (stereo unspecified),,11.6 µM (active)
CCOC(=O)O[C@H](C)OC(=O)c1ccc2c(c1)cc(C(=O)NC1CCN(C(C)C)CC1)n2Cc1cc(-c2ccc(Cl)s2)on1,inactive,
CCCCCCCCOC(=O)c1cc(O)c(O)c(O)c1,,50 µM (active)
CN(C)c1ccc(C(=C2C=CC(=[N+](C)C)C=C2)c2ccc(N(C)C)cc2)cc1,,6.98 µM (active)
COc1ccc2cc(S(=O)(=O)N[C@H](CC(=O)N[C@H](Cc3ccc(CN4[C@H](C)CCC[C@@H]4C)cc3)C(=O)N(C)C(C)C)c3ccc4c(c3)OCO4)ccc2c1,,30.9 µM (active)
CCN(Cc1cccc(S(=O)(=O)O)c1)c1ccc(C(=C2C=CC(=[N+](CC)Cc3cccc(S(=O)(=O)O)c3)C=C2)c2ccccc2S(=O)(=O)[O-])cc1,inactive,
Oc1ccc2ccccc2c1,inactive,
Clc1cc(Cl)c2c(c1)N=C1CCCCCN1C2,inactive,
CC(C)(O)c1ccc(CNC(=O)c2cccnc2Oc2ccc3nonc3c2)cc1,inactive,
O=C(O)Cn1c(=O)n(Cc2ccc(Br)cc2F)c(=O)c2ccc(Cl)cc21,inactive,
CC/C(=C(/CC)c1ccc(O)cc1)c1ccc(O)cc1,,93 µM (active)
COc1cc(C(=O)NC2CCN(C)CC2)ccc1Nc1ncc2c(n1)N(C1CCCC1)CC(F)(F)C(=O)N2C,,25.2 µM (active)
CCN(CC)C(=O)c1cc(S(=O)(=O)Cc2ccccc2)c(N2CCC(c3ccccc3)CC2)cc1N(CC)CCN(C)C,,36.3 µM (active)
CC[C@@H]1C[C@H](N(Cc2cc(C(F)(F)F)cc(C(F)(F)F)c2)C(C)=O)c2cc(C(F)(F)F)ccc2N1C(=O)OC(C)C,inactive,
c1ccc2ccccc2c1,inactive,

Structure (SMILES),outcome,AC50
CCCCCCCCCCCO,inactive,
Cc1ccc(C(C)C)cc1,inactive,
OC12N=C(c3ccccc3)SC1Cc1cc(Cl)ccc12 (stereo unspecified),inactive,
CN(C)C(=O)C1(N2CCCCC2)CCN(CC[C@@]2(c3ccc(Cl)c(Cl)c3)CN(C(=O)c3ccccc3)CCO2)CC1,,22.1 µM (active)
O=CCCCC=O,inactive,
NCc1cccc(C2CCN(C(=O)c3ccc(C#Cc4ccccc4F)o3)CC2)c1,inactive,
COc1cccc([C@H](O)C2CCN(CCc3ccc(F)cc3)CC2)c1OC,inactive,
CC(C)(C)c1csc(-c2cc3cc(OCc4ccccc4CC(=O)O)ccc3o2)n1,,81.3 µM (active)
O=c1[nH]sc2ccccc12,inactive,
O=c1c(-c2ccc(O)cc2)coc2cc(O)cc(O)c12,inactive,
CCCCCCCC[Si](OCC)(OCC)OCC,inactive,
CCCCOC(=O)CC(CC(=O)OCCCC)(OC(C)=O)C(=O)OCCCC,inactive,
CCCCCCCCN(C)CCCCCCCC,inactive,
CC[C@H](NC(=O)c1cc(F)ccc1NS(=O)(=O)c1cccc2cccnc12)c1ccccc1,inactive,
CCCCCCCCCCCC[N+](C)(C)C,,77.8 µM (active)
O=C1CCC(C2CCCCC2)CC1,inactive,
O=C1c2ccccc2C(=O)N1CCc1noc(-c2ccc(CN3CCCCCC3)s2)n1,inactive,
CC1=CC(=O)/C(=C(/C)O)C(=O)O1,inactive,
CCO[Si](CCCNC(N)=O)(OCC)OCC,inactive,
